Results as given in PubChem BioAssay (Tox21).
Records with an inconclusive call do not appear. The source made the active and inactive calls. The call rests on the fitted dose curve; in most records, active means well fitted cell-killing curve with a large enough effect in the repeat runs; inconclusive means weak or mixed curves; inactive means flat fitted curve, though single readings scatter.

assay: qHTS RealTime-Glo MT Cell Viability Assay in HepG2 cells - 24 hour (AID 1224867); conditions: RealTime-Glo luminescence; series mostly up to 76.8 µM; further: nearly all actives have a fitted effect of over 50% in size
From the text: U.S. Tox21 Program National Center for Advancing Translational Sciences [NCATS] NIH Chemical Genomics Center [NCGC] U.S. Environmental Protection Agency [EPA] National Institutes of Environmental Health Sciences [NIEHS] National Toxicology Program [NTP] U.S. Food and Drug Administration [FDA] Tox21 Assay Overview: Measure of cell viability is critical in the cell-base assay. Analysis of cell viability is necessary for the characterization of cell responses to cytotoxic drugs and environmental stress. A RealTime-Glo MT Cell Viability Assay to monitor cell viability in real time of continues cell culture during 40 hours of compound treatment was used to screen Tox21 10K library compounds in HepG2 cells. The RealTime-Glo MT Cell Viability Assay is a nonlytic, homogeneous, bioluminescent method to measure cell viability in real time using a simple, plate-based method. The assay involves adding NanoLuc luciferase and a cell-permeant prosubstrate to cells in culture. Viable cells reduce the proprietary prosubstrate to generate a substrate for NanoLuc luciferase. This substrate diffuses from cells into the surrounding culture medium, where it is rapidly used by the NanoLuc Enzyme to produce a luminescent signal. The signal correlates with the number of viable cells, making the assay well suited for cytotoxicity studies.
Tox21 Assay Protocol Summary: The mixture of HepG2 cell suspension and reagents were dispensed at 600cells/6 ul/well in 1536-well tissue culture treated black solid bottom plates using a Multidrop dispenser. After the assay plates were incubated at a 37 C/5% CO2 incubator for 5 hours, 23 nL of compounds dissolved in DMSO, positive and negative controls was transferred to the assay plate by a pintool work station. The plates were incubated at 37 C for 40 hours. The luminescence intensity were measured at 0h, 8h, 16h, 24h, 32h and 40h time points using ViewLux plate reader during compound treatment.

Row | Structure (SMILES) | outcome
1 | Cc1[nH]c(=O)n(C(C)(C)C)c(=O)c1Cl | inactive
2 | COC(=O)c1ccccc1N | inactive
3 | COC(=O)c1ccccc1C(=O)OC | inactive
4 | O=C(O)c1ccccn1 | inactive
5 | CC(C)(C)OOC(C)(C)C | inactive
6 | ClCc1cccnc1 | inactive
7 | O=c1n(Cl)c(=O)n(Cl)c(=O)n1Cl | inactive
8 | CCC12COCN1COC2 | inactive
9 | Cc1cc(-c2cc(C)c(N)c(C)c2)cc(C)c1N | inactive
10 | CCCCCCCCCl | inactive
11 | ClCCBr | inactive
12 | CC(C)N1C(=O)c2ccccc2NS1(=O)=O | inactive
13 | CN=C=S | inactive
14 | O=c1[nH]c2ccccc2c(=O)o1 | inactive
15 | C#CCN(C)[C@H](C)Cc1ccccc1 | inactive
16 | CC(C)(C)OOC(=O)c1ccccc1 | inactive
17 | COC(=O)NS(=O)(=O)c1ccc(N)cc1 | inactive
18 | c1ccc(-c2ccccc2)cc1 | inactive
19 | O=Cc1cccc(Oc2ccccc2)c1 | inactive
20 | CCCCN(CC)C(=O)SCCC | inactive

Row | Structure (SMILES) | outcome
21 | CCNc1nc(NC(C)C)nc(SC)n1 | inactive
22 | C=CCO | inactive
23 | CCCCCOC(=O)c1ccccc1C(=O)OCCCCC | inactive
24 | OCCN(CCO)CCO | inactive
25 | CCCC1COC(Cn2cncn2)(c2ccc(Cl)cc2Cl)O1 (stereo not given) | inactive
26 | CCC(C)(CC)c1cc(NC(=O)c2c(OC)cccc2OC)on1 | inactive
27 | Cc1ccc([N+](=O)[O-])cc1C | inactive
28 | Cc1cccc([N+](=O)[O-])c1 | inactive
29 | COP(N)(=O)SC (stereo not given) | inactive
30 | CC(C)(Cl)Cl | inactive
31 | Cc1ccc(N)cc1N | inactive
32 | c1ccc2c(c1)oc1ccccc12 | inactive
33 | O=c1[nH]c(=O)[nH]c(=O)[nH]1 | inactive
34 | Nc1c(Cl)c(Cl)nc(C(=O)O)c1Cl | inactive
35 | Cc1ccc(N)cc1Cl | inactive
36 | CC(=O)C=C(C)C | inactive
37 | O=S(=O)(c1ccc(Cl)cc1)c1cc(Cl)c(Cl)cc1Cl | inactive
38 | O=[N+]([O-])c1ccc([As](=O)(O)O)cc1 | inactive
39 | Clc1cccc(Cl)c1Cl | inactive
40 | Oc1ccccc1Cl | inactive
